Test results as given in PubChem BioAssay (NCATS).
Records with an inconclusive call do not appear. Active and inactive are the calls of the source. Calls come from the whole dose curve; as a rule, active = well fitted cell-killing curve with a large enough effect; inconclusive = small, poorly fitted or top-dose-only effect; inactive = flat fitted curve, though single readings scatter.

experiment: Cellular viability qHTS for adrenocortical cancer (ACC) cell line NCI-H295R (AID 1963990); conditions: CellTiter-Glo ATP luminescence, 48 h; series mostly up to 46.1 µM; activity change, negative = viability loss: at the top concentration; note: nearly all actives have a fitted effect of over 60% in size;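 for activity change, negative = viability loss: 0% = DMSO only wells and -100% = full killing with cytotoxic reference compound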
Outline: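 CellTiter-Glo ATP luminescence, read 48 h after compound addition, measured viability of NCI-H295R adrenocortical cells grown serum-free with ITS. Final concentrations spanned up to 46 uM. Data normalized to DMSO and doxorubicin, fitted for IC50 and maximal response.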
Potency is the fitted concentration of half-maximal effect.

Row | Structure (SMILES) | activity change, negative = viability loss | Potency
1 | CN(C)C(=O)Oc1cc(OC(=O)N(C)C)cc(C(O)CNC(C)(C)C)c1 (stereo not given) | -5.86% (inactive) | 
2 | CCN(CCO)CCn1c(Cc2ccccc2)nc2c1c(=O)n(C)c(=O)n2C | -0.2% (inactive) | 
3 | O=C1NCN(c2ccccc2)C12CCN(CC1COc3ccccc3O1)CC2 (stereo not given) | -14.9% (inactive) | 
4 | CN[C@@H]1C[C@H]2O[C@@](C)([C@@H]1OC)n1c3ccccc3c3c4c(c5c6ccccc6n2c5c31)C(=O)NC4 |  | 0.282 µM (active)
5 | CN1CC[C@]23c4c5ccc(O)c4O[C@H]2[C@@H](O)CC[C@H]3[C@H]1C5 | -6.35% [at 92.7 µM] (inactive) | 
6 | CNCC(=O)c1ccc(O)c(O)c1 | -8.27% (inactive) | 
7 | CC(C)=CCN1CC[C@@]2(C)c3cc(O)ccc3C[C@@H]1[C@@H]2C |  | 31.6 µM (active)
8 | Clc1ccc(CSC(Cn2ccnc2)c2ccc(Cl)cc2Cl)cc1 (stereo not given) |  | 4.11 µM (active)
9 | OC(c1ccccc1)(c1ccccc1)C1CCNCC1 | -0.339% (inactive) | 
10 | C[C@]12CC[C@H]3[C@@H](CCC4=CC(=O)CC[C@@H]43)[C@@H]1CC[C@@H]2OC(=O)CCC1CCCCC1 | -23.7% (inactive) | 
11 | O=C1OC(CCN2CCCCC2)OC1(c1ccccc1)c1ccccc1 (stereo not given) |  | 25.9 µM (active)
12 | O=C(O)C1=CCCN(CCOC(c2ccc(C(F)(F)F)cc2)c2ccc(C(F)(F)F)cc2)C1 | -2.17% (inactive) | 
13 | CC1(C)CC[C@]2(NC(=O)C(C)(F)F)CC[C@]3(C)[C@H](C(=O)C=C4[C@@]5(C)C=C(C#N)C(=O)C(C)(C)[C@@H]5CC[C@]43C)[C@@H]2C1 |  | 3.98 µM (active)
14 | CCCN(CCC)C(=O)Cc1c(-c2ccc(Cl)cc2)nc2ccc(Cl)cn12 | 0.0125% (inactive) | 
15 | C[C@H](Nc1ncnc2nc[nH]c12)c1nc2ccc(F)cc2c(=O)n1-c1ccccc1 | -6.54% (inactive) | 
16 | CN(C)CCc1c[nH]c2ccc(O)cc12 | -31.3% [at 92.7 µM] (inactive) | 
17 | C[C@]12COC(=O)C[C@@H]1CC[C@@H]1[C@@H]2CC[C@@]2(C)[C@H]1CC[C@]2(C)O | -5.36% (inactive) | 
18 | CCc1cc2c(s1)-n1c(C)nnc1CN=C2c1ccccc1Cl | -1.4% (inactive) | 
19 | CC[C@@H](CO)NC(=O)[C@@H]1C=C2c3cccc4[nH]cc(c34)C[C@H]2N(C)C1 | -22.2% (inactive) | 
20 | CCOC(=O)c1cncn1C(C)c1ccccc1 (stereo not given) | -18.2% (inactive) | 
